Experimental findings from article PMC7862700, “An all-to-all approach to the identification of sequence-specific readers for epigenetic DNA modifications on cytosine” are described below.

Common to all, as to test: DAPPL (digital affinity profiling via proximity ligation, sequencing); 10 mM Tris-HCl pH 7.5, 50 mM NaCl, 1 mM DTT, 4% glycerol, room temperature, 30 min; GST-TFs on glutathione beads, 16-mer random dsDNA library, 0.1% formaldehyde crosslink after washing; high values mean tight binding
One assay addresses T1, FEV (Homo sapiens, UniProt Q99581 1-238).
T1 sequence: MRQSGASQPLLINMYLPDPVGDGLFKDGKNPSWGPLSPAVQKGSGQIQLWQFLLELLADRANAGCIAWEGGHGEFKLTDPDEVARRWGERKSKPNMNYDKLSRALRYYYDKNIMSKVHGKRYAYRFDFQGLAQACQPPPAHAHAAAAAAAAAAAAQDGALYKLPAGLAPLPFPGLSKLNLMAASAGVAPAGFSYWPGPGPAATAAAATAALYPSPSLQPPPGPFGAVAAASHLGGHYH
To be noted: protein: recombinant; tags: N-terminal GST; dsDNA, one strand shown. The procedure, abridged:
(§1)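 Each value of binding signal is a hexamer's read frequency for a factor divided by the same hexamer's frequency in the tag-only sample. Barcoded, bead-captured GST fusions of human transcription factors made in yeast were pooled with that sample and incubated with 200 nmole of a random double-stranded 16-mer DNA library in Tris/NaCl/DTT/glycerol buffer at room temperature for 30 min. Washing, 0.1% formaldehyde crosslinking, proximity ligation, PCR and Illumina NextSeq500 sequencing followed.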

The next assay concerns the target ETV5 (Homo sapiens, UniProt P41161 1-510). The conditions noted are these: protein: recombinant; tags: N-terminal GST; dsDNA, one strand shown. The procedure, abridged: as §1
A further assay addresses HSF1 (Homo sapiens, UniProt Q00613 1-529). The conditions noted are these: protein: recombinant; tags: N-terminal GST; chain copies: 3; dsDNA, one strand shown. Summed up:
as §1

The next assay addresses T2, SPIC (Homo sapiens, UniProt Q8N5J4 1-248).
T2 sequence: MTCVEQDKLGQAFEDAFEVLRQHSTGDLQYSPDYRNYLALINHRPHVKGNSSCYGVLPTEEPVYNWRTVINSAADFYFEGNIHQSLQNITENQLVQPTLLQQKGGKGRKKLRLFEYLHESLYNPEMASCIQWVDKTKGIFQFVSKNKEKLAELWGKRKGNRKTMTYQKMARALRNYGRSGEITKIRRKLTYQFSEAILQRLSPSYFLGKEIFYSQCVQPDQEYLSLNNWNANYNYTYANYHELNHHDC
To be noted: protein: recombinant; tags: N-terminal GST; dsDNA, one strand shown. Summed up:
as §1

The next assay addresses ELF4 (Homo sapiens, UniProt Q99607 1-663). To be noted: protein: recombinant; tags: N-terminal GST; dsDNA, one strand shown. Summed up:
as §1

The target in a further assay is T3, ELK4 (Homo sapiens, UniProt P28324-2 1-405).
T3 sequence: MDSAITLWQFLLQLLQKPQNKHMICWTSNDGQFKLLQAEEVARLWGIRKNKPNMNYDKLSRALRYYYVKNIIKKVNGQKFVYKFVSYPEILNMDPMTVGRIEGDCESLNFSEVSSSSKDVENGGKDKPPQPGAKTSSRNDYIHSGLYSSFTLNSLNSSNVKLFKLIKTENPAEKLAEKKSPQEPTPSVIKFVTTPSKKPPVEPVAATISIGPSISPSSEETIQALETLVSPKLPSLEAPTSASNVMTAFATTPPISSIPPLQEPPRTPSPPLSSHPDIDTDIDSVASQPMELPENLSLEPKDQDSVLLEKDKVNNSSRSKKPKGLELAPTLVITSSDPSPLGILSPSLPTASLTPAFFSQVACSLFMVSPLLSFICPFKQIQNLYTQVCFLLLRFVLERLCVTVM
To be noted: protein: recombinant; tags: N-terminal GST; dsDNA, one strand shown. Summed up:
as §1

The next assay addresses T4, ETV2 (Homo sapiens, UniProt O00321 1-342).
T4 sequence: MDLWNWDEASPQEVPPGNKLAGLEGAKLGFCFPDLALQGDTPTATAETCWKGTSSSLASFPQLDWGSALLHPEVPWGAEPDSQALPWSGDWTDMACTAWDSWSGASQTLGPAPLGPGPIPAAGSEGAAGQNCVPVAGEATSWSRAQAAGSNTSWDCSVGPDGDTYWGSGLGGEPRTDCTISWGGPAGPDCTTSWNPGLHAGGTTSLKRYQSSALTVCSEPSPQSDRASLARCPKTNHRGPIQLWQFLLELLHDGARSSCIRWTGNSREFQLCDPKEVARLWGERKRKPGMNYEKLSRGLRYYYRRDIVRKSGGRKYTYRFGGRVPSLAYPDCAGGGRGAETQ
The conditions noted are these: protein: recombinant; tags: N-terminal GST; dsDNA, one strand shown. The procedure, abridged: as §1

The target of another assay is T5, ELF3 (Homo sapiens, UniProt P78545 1-371).
T5 sequence: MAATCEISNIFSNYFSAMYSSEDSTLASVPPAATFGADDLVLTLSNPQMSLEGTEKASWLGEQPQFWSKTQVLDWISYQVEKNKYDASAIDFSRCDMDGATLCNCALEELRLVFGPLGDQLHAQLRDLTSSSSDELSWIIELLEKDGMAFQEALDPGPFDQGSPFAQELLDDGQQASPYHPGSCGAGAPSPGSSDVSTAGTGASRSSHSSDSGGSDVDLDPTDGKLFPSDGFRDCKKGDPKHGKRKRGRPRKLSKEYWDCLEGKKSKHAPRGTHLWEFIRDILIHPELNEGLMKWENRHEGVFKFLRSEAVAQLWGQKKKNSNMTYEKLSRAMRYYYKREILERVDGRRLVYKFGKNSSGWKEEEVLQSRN
To be noted: protein: recombinant; tags: N-terminal GST; dsDNA, one strand shown. Summed up: as §1

A further assay concerns the target CRX (Homo sapiens, UniProt O43186 1-299). To be noted: protein: recombinant; tags: N-terminal GST; dsDNA, one strand shown. Summed up: as §1
A further assay concerns the target ETV1 (Homo sapiens, UniProt P50549 1-477). The conditions noted are these: protein: recombinant; tags: N-terminal GST; dsDNA, one strand shown. Summed up: as §1
Another assay has as its target T6, ERF (Homo sapiens, UniProt P50548 1-548).
T6 sequence: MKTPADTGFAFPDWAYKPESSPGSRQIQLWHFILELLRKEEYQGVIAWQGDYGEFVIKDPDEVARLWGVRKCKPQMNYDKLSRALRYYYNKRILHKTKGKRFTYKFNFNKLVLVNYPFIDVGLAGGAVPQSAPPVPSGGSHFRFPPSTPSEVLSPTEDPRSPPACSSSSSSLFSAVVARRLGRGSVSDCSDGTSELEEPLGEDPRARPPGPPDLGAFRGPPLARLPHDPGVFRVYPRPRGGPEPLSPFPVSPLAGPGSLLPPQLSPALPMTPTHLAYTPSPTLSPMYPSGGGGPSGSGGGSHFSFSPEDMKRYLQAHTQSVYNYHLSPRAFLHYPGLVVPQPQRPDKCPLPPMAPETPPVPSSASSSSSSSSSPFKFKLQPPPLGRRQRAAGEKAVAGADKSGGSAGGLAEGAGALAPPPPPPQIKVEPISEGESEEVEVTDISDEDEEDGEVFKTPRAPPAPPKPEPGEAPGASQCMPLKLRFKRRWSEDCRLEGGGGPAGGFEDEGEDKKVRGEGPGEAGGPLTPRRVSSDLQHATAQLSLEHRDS
The conditions noted are these: protein: recombinant; tags: N-terminal GST; dsDNA, one strand shown. Summed up: as §1

For the next assay, the target named is T7, ETV3L (Homo sapiens, UniProt Q6ZN32 1-361).
T7 sequence: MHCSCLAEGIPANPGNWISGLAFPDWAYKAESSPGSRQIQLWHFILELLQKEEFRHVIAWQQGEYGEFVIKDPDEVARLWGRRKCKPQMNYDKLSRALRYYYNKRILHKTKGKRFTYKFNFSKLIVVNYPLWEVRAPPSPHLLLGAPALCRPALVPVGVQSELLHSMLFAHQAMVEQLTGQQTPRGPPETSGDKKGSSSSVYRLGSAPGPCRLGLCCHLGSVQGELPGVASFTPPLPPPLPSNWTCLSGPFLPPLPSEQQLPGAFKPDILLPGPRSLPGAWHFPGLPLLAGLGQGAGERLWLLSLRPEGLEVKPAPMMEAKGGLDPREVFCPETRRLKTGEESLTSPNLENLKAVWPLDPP
The conditions noted are these: protein: recombinant; tags: N-terminal GST; dsDNA, one strand shown. Summed up: as §1

In the next assay the target is T8, ETS2 (Homo sapiens, UniProt P15036 1-469).
T8 sequence: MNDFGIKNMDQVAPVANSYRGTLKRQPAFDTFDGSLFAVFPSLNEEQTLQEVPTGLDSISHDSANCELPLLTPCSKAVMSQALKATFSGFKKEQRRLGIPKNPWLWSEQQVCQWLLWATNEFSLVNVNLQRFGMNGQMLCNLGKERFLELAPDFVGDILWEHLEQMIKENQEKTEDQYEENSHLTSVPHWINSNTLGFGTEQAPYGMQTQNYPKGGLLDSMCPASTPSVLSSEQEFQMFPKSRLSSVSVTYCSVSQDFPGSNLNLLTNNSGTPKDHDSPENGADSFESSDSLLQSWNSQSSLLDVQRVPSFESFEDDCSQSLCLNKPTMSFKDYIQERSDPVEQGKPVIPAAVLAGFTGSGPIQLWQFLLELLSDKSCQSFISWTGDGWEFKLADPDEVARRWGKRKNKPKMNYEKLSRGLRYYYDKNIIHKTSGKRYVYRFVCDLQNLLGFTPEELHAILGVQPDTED
The conditions noted are these: protein: recombinant; tags: N-terminal GST; dsDNA, one strand shown. Summed up:
as §1

A further assay deals with T9, SPDEF (Homo sapiens, UniProt O95238 1-335).
T9 sequence: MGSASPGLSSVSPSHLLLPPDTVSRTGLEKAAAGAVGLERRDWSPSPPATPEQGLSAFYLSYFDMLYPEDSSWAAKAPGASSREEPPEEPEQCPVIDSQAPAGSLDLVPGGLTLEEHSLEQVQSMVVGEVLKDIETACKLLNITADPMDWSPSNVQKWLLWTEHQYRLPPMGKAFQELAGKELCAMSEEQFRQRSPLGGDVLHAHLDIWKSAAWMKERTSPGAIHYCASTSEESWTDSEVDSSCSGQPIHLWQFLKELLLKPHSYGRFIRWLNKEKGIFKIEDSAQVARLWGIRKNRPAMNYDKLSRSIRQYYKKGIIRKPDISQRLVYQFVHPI
To be noted: protein: recombinant; tags: N-terminal GST; dsDNA, one strand shown. Summed up: as §1

Another assay addresses T10, ETV7 (Homo sapiens, UniProt Q9Y603 1-341).
T10 sequence: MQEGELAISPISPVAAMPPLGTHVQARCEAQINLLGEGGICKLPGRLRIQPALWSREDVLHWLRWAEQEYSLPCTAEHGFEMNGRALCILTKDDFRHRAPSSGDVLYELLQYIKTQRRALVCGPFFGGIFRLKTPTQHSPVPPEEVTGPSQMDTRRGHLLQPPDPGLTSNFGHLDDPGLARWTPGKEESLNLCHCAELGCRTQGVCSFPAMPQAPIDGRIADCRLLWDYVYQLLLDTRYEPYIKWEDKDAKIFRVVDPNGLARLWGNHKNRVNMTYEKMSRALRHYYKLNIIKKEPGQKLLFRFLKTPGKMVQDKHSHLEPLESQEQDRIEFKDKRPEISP
The conditions noted are these: protein: recombinant; tags: N-terminal GST; dsDNA, one strand shown. The procedure, abridged:
as §1

The next assay has as its target T11, ELF5 (Homo sapiens, UniProt Q9UKW6-2 1-255).
T11 sequence: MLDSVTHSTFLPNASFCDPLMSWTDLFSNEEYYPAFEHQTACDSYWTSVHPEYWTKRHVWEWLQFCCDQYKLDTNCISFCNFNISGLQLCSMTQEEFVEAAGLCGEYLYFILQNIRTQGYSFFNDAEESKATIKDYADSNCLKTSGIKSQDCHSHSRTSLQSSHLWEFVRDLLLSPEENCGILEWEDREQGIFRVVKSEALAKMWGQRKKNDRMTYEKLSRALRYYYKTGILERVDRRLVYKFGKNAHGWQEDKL
To be noted: protein: recombinant; tags: N-terminal GST; dsDNA, one strand shown. Summed up:
as §1

The target in a further assay is T12, ETV3 (Homo sapiens, UniProt P41162-2 1-143).
T12 sequence: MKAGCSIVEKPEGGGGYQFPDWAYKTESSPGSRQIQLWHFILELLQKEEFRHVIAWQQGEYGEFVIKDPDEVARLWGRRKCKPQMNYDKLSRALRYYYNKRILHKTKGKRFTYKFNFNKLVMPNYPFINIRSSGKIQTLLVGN
The conditions noted are these: protein: recombinant; tags: N-terminal GST; dsDNA, one strand shown. Summed up: as §1

A further assay concerns the target ETV6 (Homo sapiens, UniProt P41212 1-452). To be noted: protein: recombinant; tags: N-terminal GST; dsDNA, one strand shown. Summed up: as §1

Sequence of ETV5 (P41161 whole entry): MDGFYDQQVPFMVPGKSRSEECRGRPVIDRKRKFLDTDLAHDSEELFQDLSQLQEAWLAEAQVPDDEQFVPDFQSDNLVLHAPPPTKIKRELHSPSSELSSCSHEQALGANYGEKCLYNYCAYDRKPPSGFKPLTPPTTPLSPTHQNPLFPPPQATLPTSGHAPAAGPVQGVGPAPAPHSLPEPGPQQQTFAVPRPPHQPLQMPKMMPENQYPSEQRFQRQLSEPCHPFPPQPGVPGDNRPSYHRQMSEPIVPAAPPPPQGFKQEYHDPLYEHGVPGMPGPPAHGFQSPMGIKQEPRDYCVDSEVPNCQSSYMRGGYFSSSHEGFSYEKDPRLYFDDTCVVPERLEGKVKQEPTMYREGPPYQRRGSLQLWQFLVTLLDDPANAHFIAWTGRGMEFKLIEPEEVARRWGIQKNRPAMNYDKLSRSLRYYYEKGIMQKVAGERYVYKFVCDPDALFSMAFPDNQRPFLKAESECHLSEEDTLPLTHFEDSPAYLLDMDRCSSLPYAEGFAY
Sequence of HSF1 (Q00613 whole entry): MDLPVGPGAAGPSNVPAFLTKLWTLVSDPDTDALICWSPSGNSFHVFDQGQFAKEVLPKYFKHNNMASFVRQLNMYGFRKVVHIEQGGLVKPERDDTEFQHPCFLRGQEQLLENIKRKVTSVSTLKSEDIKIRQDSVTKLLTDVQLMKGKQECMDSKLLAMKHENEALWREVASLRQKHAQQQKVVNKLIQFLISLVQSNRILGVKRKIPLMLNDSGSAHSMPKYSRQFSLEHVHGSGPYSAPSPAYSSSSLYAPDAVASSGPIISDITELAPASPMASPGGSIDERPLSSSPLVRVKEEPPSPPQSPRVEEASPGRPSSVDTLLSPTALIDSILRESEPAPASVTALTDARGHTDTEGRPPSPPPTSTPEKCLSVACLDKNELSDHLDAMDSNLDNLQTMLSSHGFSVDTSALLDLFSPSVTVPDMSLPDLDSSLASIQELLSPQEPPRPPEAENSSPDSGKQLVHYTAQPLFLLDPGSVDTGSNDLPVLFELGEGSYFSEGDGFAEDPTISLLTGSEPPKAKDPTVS
Sequence of CRX (O43186 whole entry): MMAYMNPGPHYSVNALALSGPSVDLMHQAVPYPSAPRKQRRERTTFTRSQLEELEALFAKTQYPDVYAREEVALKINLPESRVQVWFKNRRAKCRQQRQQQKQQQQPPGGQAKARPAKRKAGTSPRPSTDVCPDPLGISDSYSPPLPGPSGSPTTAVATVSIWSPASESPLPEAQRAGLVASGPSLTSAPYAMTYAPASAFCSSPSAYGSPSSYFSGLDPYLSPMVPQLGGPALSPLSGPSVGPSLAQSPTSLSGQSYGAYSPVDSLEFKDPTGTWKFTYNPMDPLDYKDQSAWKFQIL
Sequence of ETV1 (P50549 whole entry): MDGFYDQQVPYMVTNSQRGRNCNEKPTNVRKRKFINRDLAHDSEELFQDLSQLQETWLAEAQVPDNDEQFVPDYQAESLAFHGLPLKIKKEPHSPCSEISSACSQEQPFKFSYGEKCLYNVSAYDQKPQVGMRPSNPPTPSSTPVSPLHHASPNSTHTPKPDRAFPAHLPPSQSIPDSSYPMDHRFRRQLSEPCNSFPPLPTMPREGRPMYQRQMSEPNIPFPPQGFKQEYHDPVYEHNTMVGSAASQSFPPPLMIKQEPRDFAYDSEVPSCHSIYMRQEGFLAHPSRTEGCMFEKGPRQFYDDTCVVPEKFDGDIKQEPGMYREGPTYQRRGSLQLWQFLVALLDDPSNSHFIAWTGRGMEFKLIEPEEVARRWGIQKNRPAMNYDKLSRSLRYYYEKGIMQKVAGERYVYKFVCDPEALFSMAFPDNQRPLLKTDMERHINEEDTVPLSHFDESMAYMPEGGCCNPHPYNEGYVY
Sequence of ELF4 (Q99607 whole entry): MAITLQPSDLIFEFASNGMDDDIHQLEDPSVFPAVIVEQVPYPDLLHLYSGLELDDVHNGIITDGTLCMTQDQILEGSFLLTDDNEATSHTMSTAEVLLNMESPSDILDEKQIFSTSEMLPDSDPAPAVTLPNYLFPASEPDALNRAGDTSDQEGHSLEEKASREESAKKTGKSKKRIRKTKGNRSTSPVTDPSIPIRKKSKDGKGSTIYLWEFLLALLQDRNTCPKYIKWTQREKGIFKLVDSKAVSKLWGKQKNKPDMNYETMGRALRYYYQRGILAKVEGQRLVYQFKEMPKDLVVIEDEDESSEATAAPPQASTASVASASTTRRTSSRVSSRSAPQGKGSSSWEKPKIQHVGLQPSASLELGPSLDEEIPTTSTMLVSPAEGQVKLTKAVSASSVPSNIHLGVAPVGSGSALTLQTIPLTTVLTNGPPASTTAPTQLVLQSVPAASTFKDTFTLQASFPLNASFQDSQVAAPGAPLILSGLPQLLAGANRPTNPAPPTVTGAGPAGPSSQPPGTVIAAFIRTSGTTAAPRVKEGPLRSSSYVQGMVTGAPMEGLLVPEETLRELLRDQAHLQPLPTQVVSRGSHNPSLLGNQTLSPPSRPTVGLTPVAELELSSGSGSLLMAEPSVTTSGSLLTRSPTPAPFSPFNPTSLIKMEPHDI
Sequence of ETV6 (P41212 whole entry): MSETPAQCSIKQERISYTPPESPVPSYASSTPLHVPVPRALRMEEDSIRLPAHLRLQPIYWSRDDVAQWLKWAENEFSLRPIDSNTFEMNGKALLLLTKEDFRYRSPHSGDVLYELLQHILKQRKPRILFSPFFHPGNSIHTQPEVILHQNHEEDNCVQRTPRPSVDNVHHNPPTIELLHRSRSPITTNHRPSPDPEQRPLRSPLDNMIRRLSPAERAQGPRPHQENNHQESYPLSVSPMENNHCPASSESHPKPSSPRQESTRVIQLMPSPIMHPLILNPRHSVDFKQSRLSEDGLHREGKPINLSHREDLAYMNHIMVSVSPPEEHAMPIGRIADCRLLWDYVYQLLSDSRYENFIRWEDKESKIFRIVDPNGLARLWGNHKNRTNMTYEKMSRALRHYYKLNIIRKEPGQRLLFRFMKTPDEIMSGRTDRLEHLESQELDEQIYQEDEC

On to CTGAAA, for which the binding signal with FEV is 1.25 fold enrichment (6-mer frequency, TF over GST control); with ETV5, 1.22 fold enrichment (6-mer frequency, TF over GST control); in the assay with HSF1, 1.16 fold enrichment (6-mer frequency, TF over GST control); with SPIC, 1.35 fold enrichment (6-mer frequency, TF over GST control); with ELF4, 1.13 fold enrichment (6-mer frequency, TF over GST control); with ELK4 it was 1.19 fold enrichment (6-mer frequency, TF over GST control). The binding signal in the assay with ETV2 is 1.15 fold enrichment (6-mer frequency, TF over GST control); with ELF3 it was 1.28 fold enrichment (6-mer frequency, TF over GST control); in the assay with CRX, 1 fold enrichment (6-mer frequency, TF over GST control); with ETV1, 1.1 fold enrichment (6-mer frequency, TF over GST control); with ERF, 1.09 fold enrichment (6-mer frequency, TF over GST control); with ETV3L it was 1.1 fold enrichment (6-mer frequency, TF over GST control). Also, the binding signal in the assay with ETS2 was 1.19 fold enrichment (6-mer frequency, TF over GST control); in the assay with SPDEF, 1.16 fold enrichment (6-mer frequency, TF over GST control); in the assay with ETV7, 1.12 fold enrichment (6-mer frequency, TF over GST control); with ELF5 it was 1.09 fold enrichment (6-mer frequency, TF over GST control); in the assay with ETV3 it was 1.17 fold enrichment (6-mer frequency, TF over GST control); in the assay with ETV6, 1.16 fold enrichment (6-mer frequency, TF over GST control).
